Assay outcomes: PubChem BioAssay, several laboratories
m5-HT2A agonist: activates the mouse 5-HT2A serotonin receptor; P35363; CHO-K1 mHTR2A beta-arrestin complementation, luminescence; percent of 30 µM serotonin response; activation, % at 7.6 µM; 360,000 tested, 0.66% active; AID 624169;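 active = activation above a run cutoff, the mean activation of all tested compounds plus 3 SD, cut at about 14% in these data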;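 also: 0% = plate median of compound wells and 100% = 30 µM serotonin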
JMJD2C inh: human JMJD2C demethylase inhibition; 330,000 tested, 0.069% active; GST-JMJD2C(1-420) H3K9me3 demethylation, DELFIA europium; AID 2099; inhibition, % at 2.35 µM;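 active = more than half of a compound's replicate wells show inhibition beyond 50%, single wells judged on their own value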;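 also: signal counts dimethyl H3K9 product captured on neutravidin plate; 0% = median of DMSO wells and 100% = 0.3 times that DMSO median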
Target sequence (Q9H3R0 1-420 limits assumed): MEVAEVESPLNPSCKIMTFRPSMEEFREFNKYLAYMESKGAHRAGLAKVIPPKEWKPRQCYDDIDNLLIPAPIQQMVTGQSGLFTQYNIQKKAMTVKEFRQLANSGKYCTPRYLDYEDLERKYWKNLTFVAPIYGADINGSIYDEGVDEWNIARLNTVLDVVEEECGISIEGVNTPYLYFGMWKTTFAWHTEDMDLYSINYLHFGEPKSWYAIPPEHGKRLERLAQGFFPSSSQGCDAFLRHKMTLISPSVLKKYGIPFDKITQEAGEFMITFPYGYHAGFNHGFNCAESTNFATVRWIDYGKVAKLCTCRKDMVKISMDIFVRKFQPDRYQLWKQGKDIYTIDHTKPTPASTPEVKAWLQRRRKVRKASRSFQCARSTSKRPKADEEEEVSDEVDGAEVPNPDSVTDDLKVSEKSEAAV
VLA-4 inh: inhibition in a human VLA-4 binding assay. VLA-4 expressing cells, ligand binding flow cytometry. AID 2557. 330,000 tested, 0.2% active. inhibition, % (about 7 µM as worked out from the volumes in the protocol); in the data active = inhibition above about 50%
Granule exo inh: blocks lytic granule exocytosis. TALL-104 LAMP-1 surface exposure, flow cytometry; cells stimulated with thapsigargin and PMA. inhibition, % at 10 µM. 360,000 tested, 0.66% active;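 active = inhibition above about 55%, limit read from the data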
V-ATPase pH: regulators of yeast V-ATPase proton transport; response, % at 10 µM; AID 504577; S. cerevisiae, pHLuorin cytosolic pH fluorescence; 350,000 tested, 0.37% active; in the data active = response mostly above about 7.3%, no sharp cut-off; inactive = mostly below about 5.4%; also: actives read high
MEX-5 binding: C. elegans MEX-5 TCR-2 RNA binding activity | Q9XUB2 | MEX-5/FITC-TCR2 RNA binding, fluorescence polarization; active compounds read low | activity score (negative = inhibition of binding), % at 10 µM | 300,000 tested, 0.38% active;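 active = inhibition past about -25% in most replicates, and total fluorescence under double the plate's negative control median, limit read from the data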;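 also: 0% = DMSO and -100% = 5 µM competing unlabeled TCR2 RNA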
Granule exo CP1: lytic granule exocytosis inhibition. TALL-104 cells, LAMP-1 externalization, flow cytometry; stimulated with PMA plus thapsigargin. 1,500 tested, 11% active. shares compounds with Granule exo inh. inhibition, % at 10 µM. AID 651954; in the data active = inhibition above about 60%;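 also: 0% = stimulated vehicle wells and 100% = unstimulated wells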
Active calls of the source: *; x = no result given. An excerpt weighted towards active compounds, which were near 2.2% of everything screened.

SMILES | m5-HT2A agonist | JMJD2C inh | VLA-4 inh | Granule exo inh | V-ATPase pH | MEX-5 binding | Granule exo CP1
Cc1c(OCC(=O)C(C)(C)C)ccc2c(-c3ccccc3)cc(=O)oc12 | -3 | -15 | 14 | 0 | -4 | -2 | x
COc1ccc(C(=O)Nc2cccc(C(=O)NCc3ccco3)c2)cc1 | -2 | -23 | -3 | -2 | -3 | -2 | x
O=C(C[C@H]1C/C=C\C[C@H](Cc2ccc(F)cc2)C(=O)O[C@@H](c2ccccc2)CNC1=O)N[C@@H](CO)Cc1ccccc1 | 0 | x | -1 | 56* | -1 | x | -4
Cc1cc(C)c(CN2CCN(CCCn3cnc(C(=O)Nc4ccc(C)c(C)c4)n3)CC2)c(C)c1 | 2 | x | x | 57* | 1 | x | 15
O=C(NCCCN1CCN(c2ccc(F)cc2)CC1)NC12CC3CC(CC(C3)C1)C2 | -7 | -2 | 9 | 56* | -1 | 3 | -4
O=C(Nc1ccccc1-c1nc2ccccc2s1)c1ccco1 | -4 | -2 | -1 | 71* | 0 | 4 | -2
NS(=O)(=O)c1ccc(NC(=O)CSc2nc(Nc3ccccc3)nc(N3CCOCC3)n2)cc1 | -13 | 2 | 14 | 0 | 0 | 5 | x
CC(NC(=O)CSc1nc2c(c(C(F)(F)F)n1)CCc1ccccc1-2)c1ccccc1 (stereo not given) | -3 | -3 | -4 | 59* | -3 | 0 | -3
CC1(C(=O)NCc2ccccc2)CN(S(C)(=O)=O)CC(=O)N1C1CCN(Cc2ccccc2)CC1 (stereo not given) | 2 | x | x | -1 | x | x | x
CCCOc1ccc(Cl)cc1/C=C1/C(=O)ON=C1C | 12 | -17 | 19 | -6 | 2 | 0 | x
O=C(c1ccccc1)c1ccc2c(c1)OCCOCCOCCOCCO2 | 0 | -2 | 2 | 72* | -2 | 2 | -5
Cc1cc(SCC(=O)NC2CCCCC2)nc2ccccc12 | -4 | 7 | 19 | 98* | -10 | 0 | -14
O=C(CC[C@H]1O[C@@H](n2ccc(=O)[nH]c2=O)[C@H](O)[C@@H]1O)NCc1ccccc1 | 5 | x | x | -2 | x | x | x
COC(=O)C1C(c2ccccc2)C(C(=O)OCc2ccco2)C1c1ccccc1 (stereo not given) | -17 | -3 | -7 | 69* | -1 | 0 | 27
CCOc1ccc(C2Nc3cccc4cccc(c34)N2)cc1OC | 2 | -1 | 4 | 56* | 2 | 1 | -9
O=C(NCc1ccc2c(c1)OCO2)C12CN(Cc3ccccc3)CC1C(c1cccc([N+](=O)[O-])c1)=NO2 (stereo not given) | 2 | 2 | -1 | 100* | 3 | -3 | -5
CC1=C(C(=O)N2CCCCCC2)CC(CC(=O)NCCCCc2ccccc2)C(=O)N1CCC1=CCCCC1 (stereo not given) | -7 | x | x | 86* | x | x | 0
CCCOc1ccccc1NC(=O)/C=C/C(N)=O | 2 | -9 | 12 | 66* | -5 | 0 | 0
O=P(Cc1ccccc1)(c1ccccc1)c1ccccc1 | 5 | -1 | -6 | 1 | -4 | 1 | x
O=C(Nc1ccc2c(c1)OCO2)C1CCCN(c2nc3ccccc3s2)C1 (stereo not given) | -5 | -2 | 4 | 62* | -1 | -1 | -13
O=C(OCC(=O)c1ccc[nH]1)c1ccc([N+](=O)[O-])cc1 | 1 | 6 | -2 | 0 | 0 | x | x
N#Cc1ccc(NC(=O)Nc2ccc(Oc3ccc(NC(=O)Nc4ccc(C#N)cc4)cc3)cc2)cc1 | -1 | 2 | -1 | 62* | -4 | 1 | 81*
CC(=O)c1cccc(NS(=O)(=O)c2cc3c(cc2C)N(C(C)=O)CCO3)c1 | 4 | 7 | 24 | 3 | 0 | -1 | x
O=C(Nc1ncccc1O)c1c(O)c2ccccc2[nH]c1=O | -3 | 1 | 4 | 7 | 2 | 0 | x
Cc1ccc(C)c(-c2nnc(NC(=O)Cc3ccc(F)cc3)o2)c1 | 1 | 8 | -20 | 0 | -1 | 0 | x
COc1ccc(OC)c(-c2csc(NC(=O)Cc3ccc(F)cc3)n2)c1 | 8 | -11 | -8 | 97* | -2 | -2 | -12
COc1ccccc1C(=O)N/C(=C/c1ccc(Br)cc1)C(=O)N1CCCC1 | -2 | -9 | -2 | -6 | -1 | 0 | x
